Measured values as given in PubChem BioAssay AID1159580 (chemical genetic matrix, 2015).
“And” between values parts separate entries of the source, which are not always exact repeats. Equal entries are not always repeated. Among all 5,500 compounds or so, about 2,000 (36%) were called active. Not shown: some 18% with an inconclusive outcome. Rule as the data show it: active = normalized growth mostly below about 0.91 (no sharp cut-off); inconclusive = no clear call, values can overlap the other calls; inactive = mostly above about 0.92. This is one part of the list.

Experiment: chemical genetic growth profiling, strain panel (AID 1159580);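 also: tested at 20 µM; growth read once vehicle control cultures reached saturation at 30 °C; 1 = growth at the plate median or of vehicle wells; lower values mean less growth of the strain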
Conditions: S. cerevisiae deletion strains, growth OD

Measured: normalized growth

C[C@]12CCC(=O)C=C1CCC1C2C(=O)C[C@@]2(C)C1CC[C@]2(O)C(=O)CO (stereo partly drawn)
inactive: locus YAL013W, strain DEP1, active compounds read low 1 | locus YAL021C, strain ccr4, active compounds read low 1.01 | locus YAL026C, strain drs2, active compounds read low 1 | locus YAL030W, strain snc1, active compounds read low 1 | locus YBL061C, strain skt5, active compounds read low 1 | locus YBR009C, strain hhf1, active compounds read low 0.992 | locus YBR021W, strain FUR4, active compounds read low 1 | locus YBR023C, strain chs3, active compounds read low 1.01 | locus YBR171W, strain sec66, active compounds read low 1.01 | locus YBR229C, strain ROT2, active compounds read low 1 | locus YBR231C, strain swc5, active compounds read low 0.986 | locus YBR279W, strain paf1, active compounds read low 1 | locus YCL011C, strain gbp2, active compounds read low 1.01 | locus YCL016C, strain dcc1, active compounds read low 1 | locus YCL029C, strain bik1, active compounds read low 1.01 | locus YCL061C, strain MRC1, active compounds read low 0.999 | locus YCL069W, strain vba3, active compounds read low 1 | locus YCR088W, strain abp1, active compounds read low 1.01 | locus YDL005C, strain med2, active compounds read low 0.993 | locus YDL035C, strain GPR1, active compounds read low 1.02 | locus YDL040C, strain nat1, active compounds read low 1 | locus YDL074C, strain BRE1, active compounds read low 1.05 | locus YDL101C, strain DUN1, active compounds read low 1 | locus YDL134C, strain PPH21, active compounds read low 0.986 | locus YDL185W, strain tfp1, active compounds read low 1.01 | locus YDL192W, strain arf1, active compounds read low 1.02 | locus YDR001C, strain nth1, active compounds read low 1 | locus YDR069C, strain doa4, active compounds read low 0.988 | locus YDR101C, strain arx1, active compounds read low 1.04 | locus YDR137W, strain rgp1, active compounds read low 1.01 | locus YDR159W, strain sac3, active compounds read low 0.981 | locus YDR162C, strain NBP2, active compounds read low 0.984 | locus YDR195W, strain ref2 0.973 | locus YDR297W, strain sur2, active compounds read low 1 | locus YDR318W, strain mcm21, active compounds read low 0.986 | locus YDR334W, strain swr1, active compounds read low 1.01 | locus YDR335W, strain msn5, active compounds read low 1.01 | locus YDR388W, active compounds read low 1.01 | locus YDR392W, strain spt3, active compounds read low 0.929 | locus YDR502C, strain sam2, active compounds read low 1.01 | locus YEL003W, strain gim4, active compounds read low 1.01 | locus YEL037C, strain rad23, active compounds read low 1.01 | locus YEL061C, strain CIN8 (second series), active compounds read low 1.01 | locus YEL061C, strain CIN8, active compounds read low 0.998 | locus YER015W, strain faa2, active compounds read low 1 | locus YER016W, strain bim1, active compounds read low 1 | locus YER110C, active compounds read low 1.01 | locus YER111C, strain swi4, active compounds read low 1 | locus YER155C, strain BEM2 (second series), active compounds read low 1 | locus YER155C, strain BEM2, active compounds read low 1 | locus YER167W, strain BCK2, active compounds read low 0.994 | locus YFR010W, strain ubp6, active compounds read low 1 | locus YGL078C, strain dbp3, active compounds read low 1.02 | locus YGL086W, strain mad1, active compounds read low 1.02 | locus YGL167C, strain pmr1, active compounds read low 1 | locus YGL173C, strain kem1, active compounds read low 1.01 | locus YGL227W, strain vid30, active compounds read low 1 | locus YGL240W, strain doc1, active compounds read low 0.975 | locus YGL248W, strain PDE1, active compounds read low 0.984 | locus YGL253W, strain hxk2, active compounds read low 1.01 | locus YGR078C, strain PAC10, active compounds read low 0.986 | locus YGR135W, strain pre9, active compounds read low 0.968 | locus YGR229C, strain SMI1, active compounds read low 0.989 | locus YGR252W, strain gcn5, active compounds read low 0.976 | locus YHR013C, strain ard1, active compounds read low 0.979 | locus YHR027C, strain rpn1, active compounds read low 1.01 | locus YHR030C, strain SLT2, active compounds read low 0.995 and 0.999 | locus YHR079C, strain IRE1 (second series), active compounds read low 1.01 | locus YHR079C, strain IRE1, active compounds read low 0.985 | locus YHR094C, strain hxt1, active compounds read low 0.996 | locus YHR129C, strain ARP1, active compounds read low 1 | locus YHR142W, strain chs7, active compounds read low 1.02 | locus YHR200W, strain rpn10, active compounds read low 0.999 | locus YIL066C, strain RNR3, active compounds read low 0.987 | locus YIL073C, strain SPO22, active compounds read low 1.04 | locus YIL125W, strain kgd1, active compounds read low 1.01 | locus YIR030C, strain dcg1, active compounds read low 0.997 | locus YJL092W, strain hpr5, active compounds read low 1.01 | locus YJL095W, strain BCK1 (second series), active compounds read low 1.01 | locus YJL095W, strain BCK1, active compounds read low 0.975 and 0.986 | locus YJL115W, strain asf1, active compounds read low 1.01 | locus YJL129C, strain trk1, active compounds read low 1.01 | locus YJL134W, strain LCB3, active compounds read low 1 | locus YJL154C, strain vps35, active compounds read low 1.02 | locus YJL164C, strain tpk1, active compounds read low 0.996 | locus YJL166W, strain qcr8, active compounds read low 0.987 | locus YJL168C, strain set2, active compounds read low 1.01 | locus YJL187C, strain SWE1 (second series), active compounds read low 0.994
